Epigenetic reg: epigenetic control regulation, reporter derepression | murine LDR cells, GFP reporter derepression, 30 h | Potency, µM (titrated, usually from 53.9 µM), without a hit: at the highest dose GFP activation, hits mostly activators | actives 0.2% (n = 280,000) | AID 1865; further: % of control where 0% means no effect; nearly all actives have a fitted effect of over 60% in size
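Reporter derepression read as number of fluorescent GFP-positive objects, 20-120 um in size, counted by laser-scanning cytometer. Mouse LDR line with an epigenetically silenced CMV-GFP locus; compound incubation 30 h, 37 C.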
PINK1 expr mod: changes PINK1 expression. PINK1 immunofluorescence, high-content cytometry, 24 h. Potency, µM (doses to about 76.6 µM), for inactives: at the highest dose activation (PINK1 increase), hits mostly activators. actives 0.2% (n = 410,000). AID 624263; active means well fitted activation curve with a large enough effect; inconclusive means small, poorly fitted or top-dose-only effect; cell line not stated here; further: % of control where 0% means no effect; nearly all actives have a fitted effect of over 65% in size
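Readout is PINK1 immunofluorescence, quantified alongside mitochondrial, cell and nuclear markers by laser-scanning microplate cytometry. Cells from a stable line were exposed to compound titrations (5 concentrations) for 24 hours, with CCCP controls.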
RORgamma inh: inhibitors of mouse ROR gamma transcriptional activity; actives 5.4% (n = 310,000); Potency, µM (titrated, usually from 53.6 µM), without a hit: at the top dose activity change, negative = inhibition, actives largely listed as inhibitors; Drosophila S2 Gal4-RORgamma UAS-luciferase reporter, 20 h; P51450; AID 2551; further: on the % scale 0 is the no-effect control and ±100 the full control effect; nearly all actives have a fitted effect of over 60% in size
Target sequence (P51450 whole entry, looked up, the tested form may be a part): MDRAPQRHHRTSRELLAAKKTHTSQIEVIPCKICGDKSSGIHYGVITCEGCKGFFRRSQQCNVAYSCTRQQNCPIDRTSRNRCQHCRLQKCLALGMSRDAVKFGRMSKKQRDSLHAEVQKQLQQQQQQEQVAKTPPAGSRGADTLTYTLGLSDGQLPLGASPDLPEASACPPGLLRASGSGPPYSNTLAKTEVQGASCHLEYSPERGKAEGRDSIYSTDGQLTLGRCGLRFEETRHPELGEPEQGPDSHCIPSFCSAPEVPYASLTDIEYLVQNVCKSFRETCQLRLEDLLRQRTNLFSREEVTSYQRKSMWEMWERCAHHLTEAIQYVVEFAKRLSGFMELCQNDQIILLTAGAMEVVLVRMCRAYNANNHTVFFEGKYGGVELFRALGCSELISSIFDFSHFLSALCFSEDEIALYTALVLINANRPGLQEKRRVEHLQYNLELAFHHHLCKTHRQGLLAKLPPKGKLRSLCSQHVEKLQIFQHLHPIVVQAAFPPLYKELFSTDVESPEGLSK
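ROR gamma transcriptional activity was tracked as Gal4-UAS luciferase output in stably transfected Drosophila Schneider cells, with compound added 1 hr before 700 uM copper sulfate induction and a 20 hr ambient-temperature incubation.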
ClpP mod: qHTS Assay for Activators of ClpP. Potency, µM (doses to about 57.5 µM), for inactives: at the top dose activity change, negative = active. purified B. subtilis ClpP, FRET peptide cleavage, 20 min. actives 1.9% (n = 340,000); active means well fitted falling curve with a large enough effect; inconclusive means small, poorly fitted or top-dose-only effect; inactive means no such curve, though single readings can be large or run the other way; further: the source files actives as falling curves though it sought activators and does not explain the sign; nearly all actives have a fitted effect of over 65% in size
Target sequence (P80244 whole entry, looked up): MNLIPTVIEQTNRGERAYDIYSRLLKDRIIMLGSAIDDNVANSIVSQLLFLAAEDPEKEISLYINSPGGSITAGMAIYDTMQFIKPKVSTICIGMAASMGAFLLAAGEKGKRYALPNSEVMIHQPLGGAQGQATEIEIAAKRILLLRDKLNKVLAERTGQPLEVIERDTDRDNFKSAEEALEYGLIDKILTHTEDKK
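ClpP 10 microg/mL final, pH 8 Tris/KCl buffer with BSA, glycerol, Tween-20; compound pinned in; FRET-FV substrate; RT 20 min; Ex320/Em430; ΔFRET vs ADEP 5.8 microM, DMSO, no enzyme.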
Sfp PPTase inh: inhibitors of Bacillus subtilis Sfp phosphopantetheinyl transferase | Q9F4F7 | Biochemical Sfp PPTase activity, qHTS | Potency, µM, inactives show largest response in the series, negative = inhibition, hits mostly inhibitors | actives 3.5% (n = 310,000);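 further: the enzyme is Sfp with the accession as filed and its product quenches rhodamine fluorescence; 0% = enzyme reaction without inhibitor and -100% = no enzyme wells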
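Buffer: 50 mM Hepes-Na pH 7.6, 10 mM MgCl2, 0.01% Nonidet P-40, 0.01% BSA. Enzyme 15 nM, pre-exposed to compound 15 min; substrates then added and fluorescence change tracked over 30 min.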
Gal4-VP16 FLuc: inhibits Gal4-VP16 luciferase reporter, ROR gamma counter-screen; Drosophila S2 Gal4-VP16 UAS-luciferase, luminescence, 20 h; Potency, µM (top dose mostly 53.6 µM), without a hit: top-dose activity, negative = inhibition, most hits filed as inhibitors; actives 3.5% (n = 310,000); AID 2546;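 further: Gal4-VP16 expression switched on by copper sulfate through the metallothionein promoter; on the % scale 0 is the no-effect control and ±100 the full control effect; nearly all actives have a fitted effect of over 50% in size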
* hit, by the source's call; ? = inconclusive; / = no result shown; [ ] = another dose, or the depositor's remark. Hits are enriched below; roughly 8.1% of the tested compounds scored in any of these assays. Unless noted, the call rests on the fitted dose curve; in most records, active means well fitted curve in the direction sought with a large enough effect; inconclusive means small, poorly fitted or top-dose-only effect, or another doubt; inactive means no such curve, though single readings can be large; an effect the other way counts as inactive or inconclusive. Potency means the concentration at half of the fitted maximal effect.

SMILES	Epigenetic reg	PINK1 expr mod	RORgamma inh	ClpP mod	Sfp PPTase inh	Gal4-VP16 FLuc
O=C(CBr)c1ccc([N+](=O)[O-])c(CS(=O)(=O)c2ccc(Cl)cc2)c1	/	6.7%	-14.7%	0.8%	56.2µM*	-7.4%
NC(=S)NN=Cc1ccc(-c2ccc(S(=O)(=O)Nc3ncccn3)cc2)o1	/	0.2%	/	-3.3%	/	/
CCOc1cc(C(=S)N2CCOCC2)ccc1OC(=O)c1ccc(C)cc1	/	11.5%	30.8%	1.8%	-9.5%	-7.0%
CC(C)C[C@H](NC(=O)c1[nH]cnc1C(=O)N[C@@H](Cc1ccccc1)C(=O)OC(C)(C)C)C(=O)OC(C)(C)C	?	?	3.16µM*	3.0%	30.1%	11.2µM*
CCC1Cc2cc(O)ccc2C2=C1c1ccc(O)cc1CC2CC (stereo unspecified)	/	/	?	/	4.7%	12.6µM*
CSc1ccc(/C=N/NC(=O)c2ccc(O)cc2)cc1	-1.0%	1.8%	0.562µM*	-18.1%	7.6%	2.24µM*
C/C(=N\Nc1nc(N)cc(Cl)n1)c1cccc([N+](=O)[O-])c1	-1.2%	4.8%[38.3 µM]	-38.6%	0.3%	-3.6%	3.4%
N#C/C(=C\c1c(Cl)cccc1Cl)c1nc2ccccc2o1	0.0%	0.9%	?	3.98µM*	-7.6%	-27.5%
c1ccc(C2=NNC(=NC3CC3)SC2)cc1	-0.7%	/	14.1µM*	-2.1%	44.7µM*	12.6µM*
Cc1ccccc1OCc1nnc(SCCN2CCCC2)n1-c1ccccc1	2.2%	1.1%	11.2µM*	/	2.0%	?
O=C(O)c1ccc(NC(=S)NC2CCCCC2)cc1	0.0%	-0.8%	-7.5%	0.3%	?	-10.3%
CCCN1CNc2c(c(=O)[nH]c(=S)n2CCc2cc(C)cc(C)c2)C1	/	3.4%	/	-4.7%	/	/
CCN(C(=S)NCc1ccccc1)c1ccccc1	-0.1%	3.3%	14.1µM*	4.5%	-5.9%	-8.0%
O=C(NC(=S)Nc1cc([N+](=O)[O-])ccc1O)c1ccc2c(c1)OCO2	/	0.9%	3.98µM*	-1.5%	-29.8%	2.82µM*
NNc1nc(C(F)(F)F)nc2ccccc12	-1.3%	0.5%	?	/	50.1µM*	?
CN1/C(=C\C(=O)COC(=O)CN2C(=O)C3CC=CCC3C2=O)C(C)(C)c2ccccc21 (stereo unspecified)	-3.9%	-1.5%	?	-1.7%	0.5%	4.47µM*
COc1ccc(-c2nnc(SCCC(=O)O)n2-c2ccccc2)cc1	0.0%	1.4%[38.3 µM]	12.6µM*	-4.1%	22.5%	-16.8%
COc1ccccc1/C=C/C(=O)NC(=S)N1CCN(C)CC1	/	-0.5%	11.2µM*	-1.2%	15.5%	15.8µM*
CCC(=O)NC(=S)Nc1cccc(C(C)=O)c1	-1.2%	4.9%	11.2µM*	1.7%	4.2%	13.5%
CCNC(=S)NCc1ccc(OC)c(OC)c1	1.3%	0.9%	-27.4%	1.3%	18.7%	-0.6%
CC(=O)Nc1nc(NC(=O)/C=C/c2ccccc2)n(-c2ccccc2)n1	4.4%	0.1%	0.282µM*	-2.2%	20.9%	0.891µM*
COc1cccc(OC)c1C(=O)Nc1nc2cc3c(cc2s1)OCO3	5.1%	12.7%	-36.1%	/	0.3%	-18.4%
CC1(C)CC(NCc2ccccc2)=CC(=S)N1	/	0.9%	/	-0.3%	/	/
COc1cc2nc(N3CCN(c4cc(C)ccc4C)CC3)nc(N)c2cc1OC	/	-3.3%	15.8µM*	/	79.4µM*	15.8µM*
COc1ccc(/C=C/C(=O)NC(=S)N2CCOCC2)cc1	/	2.2%	3.98µM*	4.3%	-5.7%	?
SMILES	Epigenetic reg	PINK1 expr mod	RORgamma inh	ClpP mod	Sfp PPTase inh	Gal4-VP16 FLuc
CC(/C=C/C=C(\C)C(=O)O[C@@H]1O[C@H](CO[C@@H]2O[C@H](CO)[C@@H](O)[C@H](O)[C@H]2O)[C@@H](O)[C@H](O)[C@H]1O)=C\C=C\C=C(C)\C=C\C=C(/C)C(=O)O[C@@H]1O[C@H](CO[C@@H]2O[C@H](CO)[C@@H](O)[C@H](O)[C@H]2O)[C@@H](O)[C@H](O)[C@H]1O	/	/	-8.5%[10 µM]	/	3.8%	-7.3%
S=C(c1ccc(N2CCOCC2)cc1)N1CCOCC1	-0.8%	0.6%[38.3 µM]	18.5%	0.0%	-6.5%	-10.6%
CC(C)(C)c1ccc(/C=N/NC(=S)NC2CCCCC2)cc1	-2.0%	?	1.12µM*	-2.9%	6.8%	3.16µM*
Cc1[nH]c2ccccc2c1C(=O)CCl	0.2%	-0.9%	12.6µM*	2.9%	2.0%	11.2µM*
Cn1c(=O)c2c(ncn2CC(=O)N/N=C/C(Cl)=C/c2ccccc2)n(C)c1=O	0.0%	8.9%	19.9%	-7.4%	2.3%	-24.3%
COc1ccc(C2C=C3CNS(=O)(=O)C3CC2OC(=O)c2ccc(Cl)cc2)cc1 (stereo unspecified)	/	/	33.4%	/	11.5%	?
O=C(ONC1=NCCCCC1)c1ccc([N+](=O)[O-])cc1	-1.4%	1.8%	10µM*	/	15.3%	-13.3%
Cc1cc(NN)nc(NS(=O)(=O)c2ccccc2)n1	-1.1%	-0.4%	-38.7%	/	56.2µM*	-23.1%
CC(=O)Nc1ccc(S(=O)(=O)n2cnc3cc(C)c(C)cc32)cc1	2.4%	0.3%	2.9%	-1.4%	-12.1%	11.2µM*
O=C(O)c1ccc2c(c1)C(=O)/C(=C/c1ccccc1)C2=O	1.1%	-2.1%	-2.3%	1.0%	-0.9%	-25.8%
Cc1ccc(S(=O)(=O)c2nc(-c3cccc(Br)c3)oc2N2CCCCCC2)cc1	-1.0%	-0.6%	/	-18.6%	/	/
Cc1cc(-c2nnco2)c(C)n1-c1ccccc1	0.0%	-1.2%	5.0%	1.2%	?	-18.7%
c1ccc(-c2nc(N3CCCC3)nc3ccccc23)cc1	-1.5%	8.7%	-8.0%	/	39.8µM*	-15.3%
CCOC(=O)C1=C(c2ccccc2)O/C(=C(\C(=O)OC)C(F)(F)F)S1	0.6%	-0.4%	3.5%	?	?	-1.6%
Cc1cccn2c(=O)c3cc(C(=O)NCc4ccccc4)c(=N)n(CCOCCO)c3nc12	-0.6%	0.6%	/	4.3%	/	/
CC(C)c1ccc(N2C=Nc3ccc(C(C)C)cc3C2)cc1	1.2%	-1.9%	7.94µM*	-2.7%	?	?
Cc1ccc(-n2c(C)csc2=N)cc1	0.1%	8.3%[38.3 µM]	?	-2.1%	-8.8%	-15.1%
COc1ccccc1C1CC(=O)Oc2cc(O)ccc21 (stereo unspecified)	-0.9%[96.6 µM]	-0.6%	-19.3%[96.6 µM]	2.0%	2.8%	-10.1%[96.6 µM]
O=C(Nc1cccc(Cl)c1)Nc1cccc(C(=O)O)c1	-1.0%	-0.4%	-37.3%	/	7.3%	-27.7%
CCOc1ccc(C(=O)c2cn(CC(=O)Nc3ccc4c(c3)OCO4)c3ccc(OC)cc3c2=O)cc1	-2.3%	5.2%	/	-0.1%	/	/
CCN(CC)C(=O)Cn1c(=O)n(-c2ccc(Cl)cc2)c(=O)c2c3c(sc21)CCC3	-1.8%	2.3%	/	0.9%	/	/

Screens as filed in PubChem.
